Unmarked numbers belong to inactive results. Active and inactive are the calls of the source. No stated cut-off is given here; in the data, active means log2 fold change growth below about -1.8; inactive means the rest.

The nature of this assay: C. elegans growth inhibition, whole organism, log2 fold change (AID 1259336).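 Further: growth scored by imaging after five days at 20 °C.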 Particulars: anthelmintic screen, active compounds read low.
Take `c1ccc(Oc2ccc(-c3cc(C4CCOCC4)[nH]n3)cc2)cc1`: the log2 fold change growth is -0.254.
`O=C(Nc1cnc2ccccc2c1)c1cccc(-n2cnnn2)c1`: the log2 fold change growth is 0.489.
With `COc1ccc(C2=NN(C3CCCCCC3)C(=O)C2(C)C)cc1OCCCCOc1ccc(-c2nn[nH]n2)cc1` the figure was -0.216; with `COc1ccccc1CNC(=O)c1cc(C2CC2)nc2c1cnn2C(C)C`, -0.297; with `COc1ccc(-c2onc(C(F)(F)F)c2-c2ccc(Cl)cc2)c(O)c1`, 0.102.
Take `CNC(=O)c1nn(C)c2c1C(C)(C)Cc1cnc(Nc3ccc(N4CCN(C)CC4)cc3)nc1-2`: the log2 fold change growth is 0.103.
With `CCc1nc2ccc(Cl)cn2c1C(=O)NCc1ccc(N2CCC(c3ccc(OC(F)(F)F)cc3)CC2)cc1` the figure was -0.0431; with `Cc1ccc(NC(=O)C[C@H]2COc3ccccc3O2)cc1Cl`, -0.476; with `O=C(N[C@H]1CCN(c2ccnc3ccccc23)C1)c1cccc(C(F)(F)F)c1`, 0.541.
For `Cc1cc2ccccc2n1CC(=O)N1C[C@@H](C(=O)N2CCCCC2)Oc2ccccc21`, the log2 fold change growth was 0.0798.
Turning to `CN1CCN(c2nccc3[nH]c(-c4cccc(F)c4)cc23)CC1`, the log2 fold change growth was -0.0356.
In the case of `N#CCN(CCCCN1CCN(c2ccc(F)cc2)CC1)C(=O)OCc1ccccc1`, the log2 fold change growth is 0.194.
With `CC(=O)N1CCc2cc3nc(C)cc(C)c3cc21` the figure was 0.139; with `Cc1cccnc1NC(=O)c1cccc(OCc2c(C)noc2C)c1`, 0.0511.
As to `Cc1ccc(NC(=O)c2cc(S(=O)(=O)NC(C)(C)C)ccc2C)nc1`, the log2 fold change growth was 0.26.
With `COc1cc(C2=NCCN2)ccc1-n1cc(-c2cccc(C3=NCCN3)c2)nn1` the figure was -0.901.
For the compound `CC(C)(C)C(=O)N(CCCCCCN1C[C@H](O)[C@@H](O)[C@H](O)[C@H]1CO)C1CCCCCC1`, the log2 fold change growth is -0.767.
With `CCCc1ccc(S(=O)(=O)Nc2ccc(CN3CCN(CC4CC4)CC3)cc2)cc1` the figure was 0.319.
Turning to `c1ccc(-c2[nH]c3ccccc3c2[C@@H](c2ccccn2)N2CCCC2)cc1`, the log2 fold change growth was -0.0251.
In the case of `Cc1noc(C)c1C(=O)N1CCC[C@H](c2[nH]c3c(C)cccc3c2-c2ccncc2)C1`, the log2 fold change growth is -0.149.
With `O=C(Nc1cccnc1)c1c(O)c2cccc3c2n(c1=O)CC3` the figure was -4.81 (active); with `C[C@@H](C(=O)Nc1ccc2oc(-c3ccncc3)nc2c1)c1ccccc1`, 0.0616; with `CCOc1ccc(-c2nc(CNCCc3ccc(F)cc3)cs2)cc1`, 0.153.
With `Cc1ccc2nc(Cl)c(CNCc3cccs3)cc2c1` the figure was -0.121.
As for `N=C(N)c1ccc(-c2cc(-c3ccccc3)on2)cc1`, the log2 fold change growth was 0.247.
Take `CN(C)c1cc(NC(=O)Nc2ccccc2)c2ccccc2n1`: the log2 fold change growth was 0.272.
For `FC(F)(F)c1nnc2ccc(Cl)nn12`, the log2 fold change growth was -0.128.
With `O=C(NCCN1CCCC1)c1cc(NCCCCN2CCC(F)(F)CC2)nc2ccc(Cl)cc12` the figure was 0.489; with `O=C(Nc1cccc(-c2ccc(NCCCN3CCCC3)nc2)c1)c1ccccc1`, 0.467.
With `O=C(COc1cccc(F)c1)Nc1nc(-c2ccccn2)cs1` the figure was -0.223; with `CC(C)(C)OC(=O)N1CCN(c2cc(-c3ccc(Oc4ccccc4)cc3)[nH]n2)CC1`, -0.56.
With `COc1cc(C2=NCCN2)ccc1-c1cn(-c2cccc(C3=NCCN3)c2)nn1` the figure was -0.121.
Take `COc1cccc(CC(=O)N2CCC(n3c(C)nc4ccc(F)cc43)CC2)c1`: the log2 fold change growth was 0.116.
With `NS(=O)(=O)c1cccc(-c2ccc3ncc(N4CCOCC4)nc3c2)c1` the figure was -0.363.
With `CCCCOC(=O)Nc1cc2[nH]c(C3CCCCC3)nc2cc1N1CCCC1` the figure was -0.373.
On to `CC(C)N=c1cc2n(-c3ccc(Cl)cc3)c3ccccc3nc-2cc1Nc1ccc(Cl)cc1`, for which the log2 fold change growth is 0.0581.
With `O=C(NC1CC1)c1ccc(N2CCOc3ccc(Cl)cc32)s1` the figure was -0.614.
With `CCc1ccc(S(=O)(=O)Nc2cc(CN3CCN(CCC(C)C)CC3)ccc2C)cc1` the figure was 0.554.
